Six compounds from PubChem BioAssay can be followed below.

Test [1] has as its target Cell division control protein 42 homolog (Homo sapiens) (UniProt P60953). The experiment in a line: inhibition of fluorescent GTP binding to constitutively active Cdc42 – biochemical, multiplex bead flow cytometry, Bodipy-FL-GTP, dose response (AID 1333;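 active means fitted half-maximal concentration within the tested dose range, moderate curve steepness, a statistically real signal drop, and little compound fluorescence or tag-binding interference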). Background: In flow cytometry, cells or beads pass a laser one at a time.
The target is the same in test [2]. The experiment in a line: inhibition of fluorescent GTP binding to wildtype Cdc42 – biochemical, multiplex bead flow cytometry, Bodipy-FL-GTP, dose response (AID 1334;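 active means fitted half-maximal concentration within the tested range, moderate curve steepness, significant signal drop, and little compound fluorescence or bead-linkage interference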). The note with it: bead-based flow cytometry, Bodipy-FL-GTP binding to GST-Cdc42; at 100 µM (top of the series) unless noted.
The target of test [3] is GTPase HRas (Homo sapiens) (UniProt P01112). The experiment in a line: Ras wt fluorescent GTP loading blockade – biochemical, wildtype, multiplex bead flow cytometry, dose response (AID 1335;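 active means fitted half-maximal concentration within 10 nM to 100 µM, steepness 0.5 to 2, significant signal drop, low assay interference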). The note with it: bead-based flow cytometry, Bodipy-GTP binding to GST-Ras; at 100 µM (top of the series) unless noted.
GTPase HRas (Homo sapiens), sequence (P01112 whole entry, looked up): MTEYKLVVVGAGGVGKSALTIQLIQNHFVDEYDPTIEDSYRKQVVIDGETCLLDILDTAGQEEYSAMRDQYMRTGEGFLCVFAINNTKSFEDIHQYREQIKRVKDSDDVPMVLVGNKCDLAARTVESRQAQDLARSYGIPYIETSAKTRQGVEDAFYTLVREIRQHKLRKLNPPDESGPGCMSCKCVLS
Test [4] concerns Ras-related protein Rab-7a (dog), GTP binding. The experiment in a line: blockers of fluorescent GTP binding to Rab7 – biochemical, wildtype, multiplex bead flow cytometry, dose response (AID 1336; call rule not given here).
In test [5] the target is Ras-related C3 botulinum toxin substrate 1 (Homo sapiens) (UniProt P63000). The experiment in a line: inhibition of wildtype Rac1 nucleotide loading – biochemical, multiplex bead flow cytometry, dose response (AID 1340;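 active means dose curve with midpoint inside tested range, moderate steepness, plateau gap beyond fit error, low compound glow and bead-link interference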). The note with it: GST-Rac1 beads, Bodipy-FL-GTP binding; at 100 µM (top of the series) unless noted.
Test [6] has as its target GTPase HRas (Homo sapiens) (UniProt P01112). The experiment in a line: blockade of GTP loading onto mutant Ras – biochemical, activated mutant, multiplex bead flow cytometry, dose response (AID 1341;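 active means dose-response curve with midpoint inside the tested range, moderate steepness, significant amplitude and little compound fluorescence or bead-attachment interference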;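 further: GST-tagged constitutively activated Ras mutant immobilized on beads and multiplexed with other GTPases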).
A short description of test [7]: hit retest on RPL19A-GFP reporter strain – cell-based, S. cerevisiae, flow cytometry, cherry picks, mother/daughter gates, confirmation (AID 2270;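 active means GFP response below 50% of the DMSO control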). The note with it: 3 h, at 10 µM, stronger effect = lower value, 100 = same GFP as DMSO wells.
Test [8] can be described thus: yeast TOR pathway reporter LAP4-GFP change – cell-based, cherry picks, flow cytometry, mother/daughter gates, confirmation (AID 2271;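 active means GFP response above 150% of the DMSO control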;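 further: ratio of sample to DMSO plate mean so 100% equals DMSO level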). The note with it: S. cerevisiae LAP4-GFP strain, 3 h, at 10 µM, stronger effect = higher value, 100 means same as DMSO control.
Test [9] in a line: TOR pathway reporter MEP2-GFP, retest of hits – S. cerevisiae, flow cytometry GFP, cherry picks, confirmation (AID 2272;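 active means GFP response above 150% of the DMSO control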;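 further: ratio of well signal to plate DMSO mean so 100% equals DMSO level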). The settings on record: S. cerevisiae MEP2-GFP strain, 3 h, at 10 µM, stronger effect = higher value.
A short description of test [10]: yeast AGP1-GFP fluorescence change, single-dose – cell-based, flow cytometry, S. cerevisiae, cherry picks, confirmation (AID 2273).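 Further: median GFP channel fluorescence over the whole cell population gate.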 The settings on record: S. cerevisiae AGP1-GFP strain, 3 h, at 10 µM.
A short description of test [11]: TOR pathway CIT2 reporter hit retest – S. cerevisiae, GFP fusion, cherry picks, mother/daughter gates, confirmation (AID 2274). The settings on record: S. cerevisiae CIT2-GFP strain, flow cytometry, 3 h, at 10 µM, stronger effect = higher value.
Test [12] is described as follows: green-channel fluorescence artefact in S. cerevisiae – s288c strain, artefact control for yeast TOR pathway GFP screen, dose response (AID 2757;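 active means fluorescence span over the dose series, or activity score, above about 33, limit read from the data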;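 further: thousands of bead-calibrated equivalent soluble fluorophore molecules from median cell fluorescence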). The note with it: 520 nm autofluorescence, flow cytometry, 3 h, at 33 µM, stronger effect = higher value, zero means same as solvent-only cells.
Where [13] appears, read: measured here: daughter cell gate.
Where [14] appears, read: measured here: mother cell gate.
Setting [15] is: measured here: daughter cell gate response.
The mark [16] stands for this setting: measured here: mother cell gate response.

Values joined by “and” are separate entries in the source; they are usually repeats but may differ in a detail not shown here. Equal values may be shown once. For some of these results: Results with a measured potency or affinity are listed apart. This is one part of the list. Active and inactive are the calls of the source.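 How the source made its calls, unless noted: active means GFP response above 150% of the DMSO level; inconclusive means fewer than 70 events counted for a yeast strain; inactive means the rest.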

Cell division control protein 42 homolog (Homo sapiens), sequence (P60953 whole entry, looked up): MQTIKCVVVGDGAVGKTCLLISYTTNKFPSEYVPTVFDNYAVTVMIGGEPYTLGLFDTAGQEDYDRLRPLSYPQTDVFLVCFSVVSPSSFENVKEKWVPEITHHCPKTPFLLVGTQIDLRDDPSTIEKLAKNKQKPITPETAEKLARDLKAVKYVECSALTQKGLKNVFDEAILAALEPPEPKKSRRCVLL

Take `Oc1ccc2ccccc2c1/C=N/Nc1nnc(-c2ncc[nH]2)c2ccccc12`: the compound was called inactive in [1], in [4] and in [6]. Also, the fluorescence, percent of control (lower = inhibition) in [2] amounted to 44%. Besides, in test [3], the GTP binding, percent of control amounted to 59.7%. In [5], this compound registered a GTP binding signal, raw median fluorescence (lower = inhibition) (MCF (arbitrary fluorescence units)) of 138. For the same compound, the GFP response vs DMSO was 108% (inactive) in [7], 91.9% in [7] (setting [13]), 108% in test [7] (setting [14]) and 137% (inactive) in test [9]. The GFP response relative to DMSO was 123% (inactive) in test [8], 119% in test [8] (setting [15]) and 128% in test [8] (setting [16]). Moreover, the GFP response, % of DMSO in test [10] was 95.9% (inactive); in test [11], 162% (active); in test [11] (setting [13]), 114%; in test [11] (setting [14]), 205%.
`O=C(C#Cc1ccccc1)c1cccc([N+](=O)[O-])c1`: the result in test [1], in test [4] and in test [6] was inactive. In addition, in [2], the fluorescence, percent of control (lower = inhibition) was 50.9% and 49.2%. Also, the GTP binding, percent of control in test [3] is 170% and 92.3%. In addition, the GTP binding signal, raw median fluorescence (lower = inhibition) (MCF (arbitrary fluorescence units)) in test [5] stood at 92.8. Besides, the GFP response vs DMSO is 92.5% (inactive) in [7], 95.9% in test [7] (setting [13]), 85.9% in test [7] (setting [14]) and 121% (inactive) in test [9]. The GFP response relative to DMSO in [8] was 182% (active); in [8] (setting [15]) it was 166%; in [8] (setting [16]), 183%. Further, the GFP response, % of DMSO in [10] is 112% (inactive); in test [11], 105% (inactive); in test [11] (setting [13]), 110%; in [11] (setting [14]), 97.3%.
As to `O=C(/C=C/c1ccc(Cl)c([N+](=O)[O-])c1)c1cccnc1`, the compound was classed as inactive in [1], in test [4] and in test [6]. In test [2], the fluorescence, percent of control (lower = inhibition) came out at 30.5%. For the same compound, in test [3], the GTP binding, percent of control is 73.5%. Also, the GTP binding signal, raw median fluorescence (lower = inhibition) (MCF (arbitrary fluorescence units)) in [5] stood at 206. The GFP response vs DMSO in test [7] is 91.5% (inactive); in test [7] (setting [13]), 89.7%; in test [7] (setting [14]), 84.1%; in test [9], 105% (inactive). Moreover, the GFP response relative to DMSO in test [8] was 207% (active); in test [8] (setting [15]), 192%; in test [8] (setting [16]) it was 215%. Moreover, the GFP response, % of DMSO in test [10] was 107% (inactive); in test [11], 86% (inactive); in test [11] (setting [13]), 102%; in test [11] (setting [14]) it was 72.8%. Moreover, in [12], the fluorescence change (kMESF span) is 1.02 (inactive).
In the case of `O=C(C#Cc1cccc([N+](=O)[O-])c1)c1ccccc1`, the outcome in test [1], in test [4] and in test [6] was inactive. In addition, in test [2], the fluorescence, percent of control (lower = inhibition) came out at 31.6%. In addition, the GTP binding, percent of control in [3] amounted to 81%. Also, the GTP binding signal, raw median fluorescence (lower = inhibition) (MCF (arbitrary fluorescence units)) in test [5] was found to be 245. In addition, the GFP response vs DMSO in test [7] is 94.1% (inactive); in [7] (setting [13]) it was 98%; in test [7] (setting [14]) it was 88%; in test [9], 133% (inactive). In addition, the GFP response relative to DMSO in test [8] was 190% (active); in test [8] (setting [15]), 167%; in test [8] (setting [16]) it was 178%. For the same compound, the GFP response, % of DMSO in test [10] was 113% (inactive); in test [11] it was 101% (inactive); in test [11] (setting [13]), 104%; in test [11] (setting [14]), 91%.
In the case of `Cc1cc(C)c(C(=O)Cn2cnc3cc([N+](=O)[O-])ccc3c2=O)cc1C`, the outcome in test [1], in [4] and in test [6] was inactive. Moreover, the fluorescence, percent of control (lower = inhibition) in [2] is 34%. In test [3], this compound returned a GTP binding, percent of control of 74.6%. For the same compound, in [5], the GTP binding signal, raw median fluorescence (lower = inhibition) (MCF (arbitrary fluorescence units)) worked out at 161. Further, the GFP response vs DMSO is 100% (inactive) in test [7], 101% in test [7] (setting [13]), 99.8% in test [7] (setting [14]) and 99.3% (inactive) in test [9]. In addition, the GFP response relative to DMSO in test [8] is 89.4% (inactive); in test [8] (setting [15]), 88.2%; in [8] (setting [16]) it was 91.3%. The GFP response, % of DMSO in test [10] was 102% (inactive); in test [11] it was 97.2% (inactive); in [11] (setting [13]) it was 97.6%; in [11] (setting [14]) it was 98.2%.
In the case of `COC(=O)n1c(=S)oc2cc(Cl)ccc21`, the compound was called inactive in [1], in [4] and in test [6]. This compound also yielded a fluorescence, percent of control (lower = inhibition) in test [2] of 58.3%. The compound also displayed a GTP binding, percent of control in test [3] of 154%. In test [5], this compound yielded a GTP binding signal, raw median fluorescence (lower = inhibition) (MCF (arbitrary fluorescence units)) of 170. Moreover, the GFP response vs DMSO in test [7] was 106% (inactive); in test [7] (setting [13]) it was 93.9%; in test [7] (setting [14]) it was 94.5%; in [9] it was 141% (inactive). Moreover, the results for the GFP response relative to DMSO in test [8], in test [8] (setting [15]) and in test [8] (setting [16]) were 126% (inactive), 105% and 110%, respectively. The GFP response, % of DMSO in test [10] is 111% (inactive); in [11], 121% (inactive); in test [11] (setting [13]), 98.3%; in test [11] (setting [14]), 100%.
